Assay [1] has as its system Zika virus NS2B-NS3 protease. Briefly: Primary screen GU AMC qHTS for Zika virus inhibitors (AID 1347154).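 Further: 0% = no-inhibitor control and -100% = no-enzyme control; nearly all actives have a fitted effect of over 70% in size.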 An outline of the steps:
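Unlinked Zika NS2B hydrophilic domain/NS3 protease domain noncovalent complex (25 nM final) in 10 mM Tris-HCl pH 8.0, 0.01% Tween 20, with AMC peptide substrate. Fluorescence (ex 340, em 450 nm) change over 15 min, room temperature; percent inhibition fitted to 4-parameter Hill equation.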

The nature of assay [2]: Primary qHTS for small molecule stabilizers of the endoplasmic reticulum resident proteome: Secreted ER Calcium Modulated Protein (SERCaMP) assay (AID 1508630). Further: potency means the concentration at half of the fitted maximal effect. On activity change, negative = inhibition: on the % scale 0 is the no-effect control and ±100 the full control effect. An outline of the steps:
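GLuc-SERCaMP-expressing SH-SY5Y cells, pretreated 16 h with compound, are challenged with thapsigargin to empty ER calcium stores; after 4 h, coelenterazine is added directly to the medium and luminescence is imaged.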

The source of these data is PubChem BioAssay (NCATS).

Inconclusive results are not listed. Values without a mark were called inactive. The source made the active and inactive calls. The call rests on the fitted dose curve; in most records, active means well fitted curve in the direction sought with a large enough effect; inconclusive means small, poorly fitted or top-dose-only effect, or another doubt; inactive means no such curve, though single readings can be large; an effect the other way counts as inactive or inconclusive. Where a SMILES comes first, the peptide text is derived from it. [ ]: non-standard residue; d: D form. Nle = CCCC[C@H](N)C(=O)O

As to `COC(=O)[C@H]1C2CC3c4[nH]c5ccccc5c4CCN3CC2CC[C@@H]1O` (stereo not given in full), the Potency result in assay [1] and in assay [2] was “inactive” in each case.

Turning to `CCCCC(C)(O)C/C=C/[C@H]1[C@H](O)CC(=O)[C@@H]1CCCCCCC(=O)O` (stereo not given in full), the results for the activity change, negative = inhibition in assay [1] and in assay [2] were 14% [at 6.83 µM] and -15.4% [at 3.88 µM], respectively.

Regarding `c1ccc(CN(CCN(Cc2ccccn2)Cc2ccccn2)Cc2ccccn2)nc1`, the Potency entry in assay [1] and in assay [2] was “inactive” in each case.

In the case of `CCOC(=O)C12CC1/C(=N\O)c1ccccc1O2` (stereo not given), the Potency entry in assay [1] and in assay [2] was “inactive” throughout.

`N[C@](CC1c2ccccc2Oc2ccccc21)(C(=O)O)[C@H]1C[C@@H]1C(=O)O`: the Potency result in assay [1] and in assay [2] was “inactive” throughout.

For `Nc1ccnc2c1ncn2[C@@H]1O[C@H](CO)[C@@H](O)[C@H]1O`, the Potency entry in assay [1] and in assay [2] was “inactive” throughout.

With `CCCC(=O)NCCc1c(I)[nH]c2ccc(OC)cc12`, the Potency result in assay [1] and in assay [2] was “inactive” throughout.

With `CC[C@H](C)[C@H](NC(=O)[C@H](CCCN=C(N)N)NC(=O)[C@H](CCCN=C(N)N)NC(=O)[C@H](CC(C)C)NC(=O)[C@H](Cc1ccccc1)NC(=O)CNC(=O)CN)C(=O)N[C@@H](CCCN=C(N)N)C(=O)N1CCC[C@H]1C(=O)N[C@@H](CCCCN)C(=O)N[C@@H](CC(C)C)C(=O)N[C@@H](CCCCN)C(=O)O`, the activity change, negative = inhibition in assay [1] was 11.9% [at 6.83 µM]; in assay [2], -2.68% [at 3.88 µM].

As to `Nc1ncnc2c1ncn2[C@@H]1O[C@H](COP(=O)(O)OP(=O)(O)OC[C@H]2OC(O)[C@H](O)[C@@H]2O)[C@@H](O)[C@H]1O` (stereo not given in full), the Potency result in assay [1] and in assay [2] was “inactive” in each case.

In the case of `CCCCC/C=C\C=C\[C@H](O)CCCCCCCC(=O)O`, the activity change, negative = inhibition was 19.3% [at 0.59 µM] in assay [1] and 2.02% [at 0.478 µM] in assay [2].

Regarding `CCCCCCCC/C=C\C/C=C\C/C=C\CCCC(=O)NCCO`, the activity change, negative = inhibition in assay [1] was 9.89% [at 6.83 µM]; in assay [2], -21.6% [at 3.88 µM].

In the case of `O=Nc1ccc(O)c2ncccc12`, the Potency entry in assay [1] and in assay [2] was “inactive” in each case.

For the compound `O=C(O)/C=C1\CCCc2ccccc2C1O` (stereo not given), the Potency entry in assay [1] and in assay [2] was “inactive” throughout.

Turning to `O=P(O)(O)C(O)c1ccc2ccccc2c1` (stereo not given), the Potency entry in assay [1] and in assay [2] was “inactive” throughout.

With `CCCCCCCCCCCCC/C=C/[C@@H](O)[C@H](CO)NC(C)=O`, the activity change, negative = inhibition in assay [1] was 16.6% [at 6.83 µM]; in assay [2], 1.43% [at 3.88 µM].

Turning to `NCCC(=O)c1ccccc1N`, the Potency entry in assay [1] and in assay [2] was “inactive” throughout.

Regarding `[C-]#[N+]c1cc(-c2ccncc2)c(C)[nH]c1=O`, the Potency entry in assay [1] and in assay [2] was “inactive” in each case.

Take `COCCCCCCCCCCCC(=O)O`: the activity change, negative = inhibition in assay [1] is 13.2% [at 6.83 µM]; in assay [2] it was -27.3% [at 3.88 µM].

`Nc1ncc2[nH]cnc2n1`: the Potency result in assay [1] and in assay [2] was “inactive” each time.

Take `CCCCC/C=C\C\C=C/C=C/C=C/[C@@H](SCC(NC(C)=O)C(=O)O)[C@@H](O)CCCC(=O)O` (stereo not given in full): the activity change, negative = inhibition in assay [1] was 13.7% [at 0.59 µM]; in assay [2], -5.72% [at 0.478 µM].

With `Cn1cnc2nc(NCCO)nc(NCc3ccccc3)c21`, the Potency result in assay [1] and in assay [2] was “inactive” in each case.

As for `C[C@H](CCC(=O)NCCS(=O)(=O)O)C1CC[C@H]2C3CC[C@@H]4C[C@H](O)CC[C@]4(C)C3C[C@H](O)[C@]12C` (stereo not given in full), the Potency entry in assay [1] and in assay [2] was “inactive” throughout.

Take `CC(=O)NC1C(OC2OC(CC(O)C3OC([N+]4=CCC(=O)NC4=O)C(O)C3O)C(O)C(O)C2NC(=O)/C=C/CCCCCCCCC(C)C)OC(CO)C(O)C1O` (stereo not given): in assay [1], the Potency result was “inactive”. The Potency in assay [2] is 1000 nM (active).

Consider `CCCCCCCCCCC/C=C\C/C=C\CCCC(=O)O`, for which the activity change, negative = inhibition is 7.9% [at 6.83 µM] in assay [1] and -21.5% [at 3.88 µM] in assay [2].

With `NC(N)=NCCC[C@H](NC(=O)[C@@H](N)Cc1ccc(O)cc1)C(=O)O`, the values for the activity change, negative = inhibition in assay [1] and in assay [2] were 2.03% [at 6.83 µM] and -11.6% [at 3.88 µM], respectively.

As to `N#Cc1ccccc1OCC(O)CNCCNC(=O)Nc1ccccc1` (stereo not given), the Potency entry in assay [1] and in assay [2] was “inactive” each time.

As for `CCCC[C@@H](C=O)NC(=O)[C@H](CC(C)C)NC(=O)[C@H](CC(C)C)NC(C)=O` (Ac-Leu-Leu-[Nle]-aldehyde), the Potency result in assay [1] and in assay [2] was “inactive” each time.

On to `CC[C@@H](C)[C@@H](CO[C@@H](Cc1ccccc1)C(=O)N[C@@H](CCS(C)(=O)=O)C(=O)OC(C)C)NC[C@@H](N)CS`, for which the Potency entry in assay [1] and in assay [2] was “inactive” in each case.

With `CCCCC/C=C\C/C=C\CCCCCCCCCC(=O)O`, the activity change, negative = inhibition was -1.98% [at 6.83 µM] in assay [1] and -7.65% [at 3.88 µM] in assay [2].

For `Nc1ncnc2c1nc(Br)n2[C@@H]1O[C@H]2COP(=O)(O)O[C@@H]2[C@@H]1O`, the Potency result in assay [1] and in assay [2] was “inactive” in each case.

On to H-EQKQLQ-OH, for which the activity change, negative = inhibition was 7.08% [at 6.83 µM] in assay [1] and -18.8% [at 3.88 µM] in assay [2].

As for `CC1=C(/C=C/C(C)=C/C=C/C(C)=C\CO)C(C)(C)CCC1`, the Potency entry in assay [1] and in assay [2] was “inactive” in each case.

For the compound `NC1(C(=O)O)CCc2cc(P(=O)(O)O)ccc21` (stereo not given), the Potency result in assay [1] and in assay [2] was “inactive” throughout.

On to `CCCCCCOC(=O)C1(O)CC2OC1(C)n1c3ccccc3c3c4c(c5c6ccccc6n2c5c31)C(=O)NC4` (stereo not given), for which the values for the activity change, negative = inhibition in assay [1] and in assay [2] were 19.5% [at 4.99 µM] and -23% [at 3.88 µM], respectively.

As to `NCCCCCc1cnc[nH]1`, the Potency entry in assay [1] and in assay [2] was “inactive” each time.

Take `C=C1CC[C@H](O)C/C1=C/C=C1\CCC[C@]2(C)C([C@H](C)CCCC(C)(C)O)CC[C@@H]12` (stereo not given in full): the Potency entry in assay [1] and in assay [2] was “inactive” each time.

Regarding `CC12CCC3c4ccc(O)cc4CCC3C1CCC2O` (stereo not given), the Potency result in assay [1] and in assay [2] was “inactive” in each case.

For the compound `COc1cc2ncnc(Nc3ccc(Cl)cc3F)c2cc1OC`, the Potency entry in assay [1] and in assay [2] was “inactive” each time.

`COc1ccc2[nH]cc(CCNC(=O)C3CC3)c2c1`: the Potency entry in assay [1] and in assay [2] was “inactive” each time.

For `N[C@@]1(C(=O)O)CO[C@H]2[C@H](C(=O)O)[C@H]21`, the Potency entry in assay [1] and in assay [2] was “inactive” in each case.

Turning to `Cc1nc(N=Nc2cc([N+](=O)[O-])ccc2Cl)c(COP(=O)(O)O)c(C=O)c1O`, the Potency result in assay [1] and in assay [2] was “inactive” throughout.

In the case of `NC(C(=O)O)c1cc(O)cc(O)c1` (stereo not given), the Potency entry in assay [1] and in assay [2] was “inactive” in each case.

Take `COC(=O)[C@@H](c1ccccc1Cl)N1CCc2sccc2C1`: the Potency result in assay [1] and in assay [2] was “inactive” each time.

Turning to `COc1ccc(-n2[nH]c3c4c(ncc3c2=O)CCCCC4)cc1`, the Potency result in assay [1] and in assay [2] was “inactive” each time.

For `CCCCC/C=C\C/C=C\CCCCCCCC(=O)NCC(=O)O`, the activity change, negative = inhibition in assay [1] is 18.9% [at 6.83 µM]; in assay [2], -10.8% [at 3.88 µM].
